Assay outcomes (PubChem BioAssay)
RXFP1 antagonist – RXFP1 (human) relaxin receptor antagonism. Q9HBX9. HEK293-RXFP1, relaxin-stimulated cAMP HTRF, 30 min; active compounds read low. activity change, negative = inhibition, % at 57.5 µM. 0.59% of 350,000 active;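 active means activity change of -60% or lower, but not beyond a set lower limit; inconclusive means change between -60% and -40%, or beyond the set limit; inactive means change above -40%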
Target sequence (Q9HBX9 whole entry, looked up): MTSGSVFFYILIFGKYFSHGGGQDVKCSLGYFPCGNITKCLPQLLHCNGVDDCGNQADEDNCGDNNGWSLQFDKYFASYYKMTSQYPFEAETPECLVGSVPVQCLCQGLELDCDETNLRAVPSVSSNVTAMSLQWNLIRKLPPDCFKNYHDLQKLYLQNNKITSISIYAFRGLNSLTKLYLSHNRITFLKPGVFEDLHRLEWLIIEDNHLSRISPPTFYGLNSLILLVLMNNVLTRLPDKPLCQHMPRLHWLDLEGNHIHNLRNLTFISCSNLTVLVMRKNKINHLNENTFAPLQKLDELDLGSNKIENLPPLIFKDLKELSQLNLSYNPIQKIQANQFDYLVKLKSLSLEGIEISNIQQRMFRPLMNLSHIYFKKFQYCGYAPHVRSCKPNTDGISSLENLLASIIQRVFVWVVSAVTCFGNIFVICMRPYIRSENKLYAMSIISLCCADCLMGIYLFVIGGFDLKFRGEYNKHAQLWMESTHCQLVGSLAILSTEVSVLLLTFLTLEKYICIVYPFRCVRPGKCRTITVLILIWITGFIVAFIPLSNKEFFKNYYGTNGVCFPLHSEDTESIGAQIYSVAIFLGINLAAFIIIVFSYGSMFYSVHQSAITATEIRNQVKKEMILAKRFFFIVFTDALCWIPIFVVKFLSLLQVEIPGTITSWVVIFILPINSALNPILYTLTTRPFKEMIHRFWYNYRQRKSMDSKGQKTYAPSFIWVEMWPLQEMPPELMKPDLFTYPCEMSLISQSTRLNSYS
gsp antag – antagonists of gsp mutant (McCune-Albright syndrome). 0.4% of 340,000 active. Potency, µM (series often up to 76.9 µM), usual class: inhibitors. gsp-mutant cells, cAMP HTRF, 30 min; calls by dose curve; cell line not stated here;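 further: intracellular cAMP measured with PDE inhibitor Ro 20-1724 present during compound exposure; nearly all actives have a fitted effect of over 65% in size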
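Cells in G418 medium, seeded 16-24 h, 37C; buffer exchange to DPBS + 1 mM CaCl2, 0.5 mM MgCl2, 0.05% BSA; cpds in DMSO + […] (300 uM stock), 30 min 37C; HTRF cAMP detection.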
RXFP1 ag – agonists of human relaxin receptor RXFP1; Q9HBX9; HEK293T-RXFP1 cAMP TR-FRET, 30 min; response scale: percent of porcine relaxin response, buffer zero; Potency, µM (highest dose often 57.5 µM), most hits filed as activators; 0.3% of 370,000 active; active means well fitted activation curve with a large enough effect; inconclusive means small, poorly fitted or top-dose-only effect; further: nearly all actives have a fitted effect of over 60% in size
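Agonist response is measured as cAMP accumulation in an RXFP1-transfected HEK293T line under PDE4 inhibition. Values are scaled between buffer-only and 29 nM porcine relaxin, and EC50s come from standard Hill equation fits.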
gsp ag – activates gsp, the McCune-Albright syndrome mutation | gsp mutant cells, cAMP HTRF, 30 min | 0.13% of 340,000 active | Potency, µM (series often up to 76.9 µM), most hits filed as activators; active means well fitted activation curve with a large enough effect; inconclusive means small, poorly fitted or top-dose-only effect, or another doubt; inactive means no such curve, though single readings can be large or run the other way; cell line not stated here;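 further: phosphodiesterase inhibitor Ro 20-1724 added with compounds to block cAMP breakdown; nearly all actives have a fitted effect of over 60% in size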
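Cells stably selected in G418 were plated at 2000/well, grown 16-24 hr, then given compounds in DMSO with the PDE inhibitor […] (300 uM solution added) for 30 min at 37C; cAMP was read by HTRF.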
Giardia killer – kills Giardia lamblia; Giardia lamblia trophozoite viability; activity change, % at 7.66 µM, hits read low; 0.15% of 340,000 active; AID 540267; in the data active means activity change below about -80%; inconclusive means between about -30% and that limit;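 further: parasites exposed to compound for two days anaerobically before the ATP read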
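Luminescence from cellular ATP indicates surviving trophozoites (100 cells/well) following 48 hrs anaerobic compound treatment at 37 deg C; signal develops 15-30 min at room temperature.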
FBPA coupling cs – coupling enzyme interference in Giardia aldolase counter-screen; 0.67% of 290,000 active; activity change, negative = inhibition, % at 58.2 µM, hits read low; coupling enzyme system counterscreen, AmpLite Red fluorescence; AID 2472; in the data active means activity change below about -30%
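Activity here indicates interference with the coupling reaction, not aldolase inhibition. Compounds at 57.5 uM final met coupling enzymes for 10 min at RT; substrate and AmpLite Red detection followed, with a 525/598 nm fluorescence read after 20 min.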
Of the large screens only hits and unclear results are named; the others gave an inactive call; ! = not active in a repeat. A selection: hits, their analogues and other compounds. The true share with any hit is near 1.6%.

CC(C)=CCC/C(C)=C/CO/N=C1/C[C@@H](O)[C@@H](O)[C@@H]2[C@@H]3C(=O)N([C@@H](C)c4ccccc4)C(=O)[C@H]3CC[C@@H]12	none (no result: RXFP1 antagonist, gsp antag, RXFP1 ag, gsp ag, Giardia killer)
Cc1cc(C)nc(SCC(=O)NC2CCCC2)n1	none
CC1=NOC(=O)/C1=C\c1ccc(-c2ccccc2Br)o1	RXFP1 ag 17.8µM, gsp ag 15.8µM
CN1CCc2c(sc(NC(=O)CSc3ccc(F)cc3)c2-c2nc3ccccc3s2)C1	RXFP1 antagonist -96 (no result: gsp antag, gsp ag, FBPA coupling cs)
CC(=O)c1nc(N2C(=O)CC(Cc3ccccc3)C2=O)sc1C (stereo not given)	gsp ag 16µM
Cc1cc(C)c(S(=O)(=O)NCCc2cc3ccc(C)cc3[nH]c2=O)c(C)c1	none (no result: RXFP1 antagonist, gsp antag, gsp ag, Giardia killer, FBPA coupling cs)
Cn1nc(CC(=O)NCc2ccc(C(F)(F)F)cc2)c2ccccc2c1=O	gsp antag 12.6µM
COc1cccc(-c2cc3c(=O)n(-c4ccccc4)c(=S)[nH]c3s2)c1	RXFP1 ag inconclusive, gsp ag 11µM
Cc1ccc2c(c1)N(Cc1cccc(C#N)c1)C=NS2(=O)=O	none
CCOC(=O)CC(NC(=O)CCc1c(C)nc2c(-c3ccccc3)c(C)nn2c1C)c1ccc(C)cc1 (stereo not given)	none (no result: RXFP1 antagonist, gsp antag, gsp ag, Giardia killer, FBPA coupling cs)
CO[C@H]1COC(=O)C/C=C\[C@@H](C)COC(=O)[C@@H](CCSC)NC(=O)C/C=C\[C@@H]1C	none (no result: RXFP1 antagonist, gsp antag, RXFP1 ag, gsp ag, Giardia killer)
CCCC1(c2ccccc2)NC(=O)N(CC(=O)Nc2sc(-c3ccccc3)cc2C(=O)OCC)C1=O (stereo not given)	RXFP1 ag 28µM
O=C(/C=C/c1ccc(O)cc1)c1ccc(NC2=C(N3CCCCC3)C(=O)c3ccccc3C2=O)cc1	FBPA coupling cs -45.7
COc1ccccc1NC(=O)C(=O)N/N=C/c1ccc([N+](=O)[O-])s1	Giardia killer -89.5
O=C(CC1C(=O)NCCN1Cc1ccc(-c2ccccc2)cc1)NCC1CC1 (stereo not given)	RXFP1 antagonist -61
Cc1ccsc1/C=N\NC(=O)CC(=O)NCc1ccccc1	FBPA coupling cs -36
CSc1nc2ccccc2n1Cc1c(Cl)cccc1Cl	gsp antag 39.8µM
CCS(=O)(=O)c1oc(-c2ccc(F)cc2)nc1S(=O)(=O)c1ccc(Br)cc1	RXFP1 antagonist -102.3 (no result: gsp antag, gsp ag, Giardia killer, FBPA coupling cs)
O=C(CNC(=O)c1ccccc1)OCC(=O)c1ccc2ccccc2c1	none (no result: RXFP1 antagonist, gsp antag, RXFP1 ag, gsp ag, FBPA coupling cs)
CCc1ccc2[nH]c(=O)c(CN(CCN(C)C)C(=S)NCc3ccco3)cc2c1	RXFP1 antagonist -64
COc1cccc(CNC(=O)CCCn2c(=S)[nH]c3cc4c(cc3c2=O)OCO4)c1	RXFP1 antagonist -71, gsp ag inconclusive (no result: FBPA coupling cs)
CCC1CN(C(=O)N2CCC(C(=O)NCCc3ccccc3Cl)CC2)c2cc(C)ccc2O1 (stereo not given)	RXFP1 antagonist -87 (no result: gsp antag, gsp ag, Giardia killer, FBPA coupling cs)
CCOc1ccc(NC(=O)C(c2ccccn2)N(C(=O)CCl)c2ccc(OC)cc2)cc1 (stereo not given)	FBPA coupling cs -43
Cc1cc(C(=O)Nc2nnc(C(F)(F)F)s2)cs1	FBPA coupling cs -34.6
CCC(=O)Nc1ccc2c(c1)C(=O)c1ccccc1C2=O	none
CCN(CC)C1CCN(C(=O)c2cc(COc3ccc(-n4cncn4)cc3)on2)C1 (stereo not given)	none
CC(=O)N1CCc2c(sc(NC(=O)CSc3ccc(F)cc3)c2-c2nc3ccccc3s2)C1	none (no result: gsp antag, gsp ag, Giardia killer, FBPA coupling cs)
CC(C)CO/N=C1/C[C@@H](O)[C@@H](O)[C@@H]2[C@H]3C(=O)N(c4ccc(F)cc4F)C(=O)[C@@H]3CC[C@H]12	none (no result: RXFP1 antagonist, gsp antag, RXFP1 ag, gsp ag, Giardia killer)
Cc1cc(OCC(=O)Nc2ccc3oc(-c4ccncc4)nc3c2)ccc1Cl	gsp antag 50.1µM
O=[N+]([O-])c1cc2cccnc2c2ncccc12	Giardia killer -88
Cc1cc(OCc2ccccc2)ccc1/C(O)=C1/C(=O)C(=O)N(Cc2cccnc2)C1c1ccncc1 (stereo not given)	RXFP1 ag 25µM
O=C(CCc1ccccc1Cl)NC1CCCN(c2ccc(C(F)(F)F)cn2)C1 (stereo not given)	none
COCCCNCCCCOc1ccc(OCc2ccccc2)cc1	none
COCCCn1c(-c2ccco2)nc2ccccc2c1=O	gsp antag inconclusive
CCOc1ccc(NC(=O)c2cnn3c2NC(c2ccccc2)=CC3c2cccc(OC)c2OC)cc1 (stereo not given)	none (no result: gsp antag, gsp ag, Giardia killer, FBPA coupling cs)
COc1ccc(/C=N/NC(=O)CC(=O)NCc2cccnc2)c(OC)c1	none
O=C(N/N=C1/C[C@@H](O)[C@@H](O)[C@@H]2[C@@H]3C(=O)N(C4CCCCC4)C(=O)[C@H]3CC[C@@H]12)OCc1ccccc1	none (no result: RXFP1 antagonist, gsp antag, RXFP1 ag, gsp ag, Giardia killer)
O=C1OC2(CCCCC2)CC2=C1C1O[C@](c3ccsc3)(Cc3c1ccc1ccccc31)O2	none (no result: RXFP1 antagonist, gsp antag, gsp ag, Giardia killer)
COCCCN=C(c1ccco1)n1c(=S)nc(-c2ccco2)n(CCCOC)c1=S	FBPA coupling cs -33
O=C(Nc1ccc(Cl)c(Cl)c1)Nc1cc(S(=O)(=O)N2CCOCC2)ccc1N1CCCC1	none
O=S(=O)(Nc1cc(Sc2ncn[nH]2)c(O)c2ccccc12)c1ccccc1	gsp antag inconclusive, FBPA coupling cs -55
COc1ccc(CNc2oc(/C=C/c3cccc(OC)c3)nc2C#N)cc1	none (no result: RXFP1 antagonist, gsp antag, gsp ag, Giardia killer, FBPA coupling cs)
C=C(CCC(=O)c1ccccc1)C(=O)c1ccccc1	RXFP1 antagonist -67
CC(=O)N1CCN(c2ccc(O)cc2)CC1	none (no result: gsp antag, RXFP1 ag, gsp ag, Giardia killer, FBPA coupling cs)
COC(=O)c1ccc(CCc2cc(O)c(Br)cc2O)cc1	RXFP1 antagonist -96 (no result: RXFP1 ag, FBPA coupling cs)
CC(C)Cn1c(N)c(C(=O)COC(=O)/C=C/c2ccccc2)c(=O)n(C)c1=O	gsp antag 35µM (no result: FBPA coupling cs)
Cc1sc(N(C(=O)CCc2ccccc2)c2ccc(C(=O)O)cc2)nc1-c1ccccc1	none
